Source: PubChem BioAssay (National Center for Advancing Translational Sciences (NCATS))
Rows were chosen to be rich in hits. Some 7.4% of all compounds tested hit in one or more screens of this group.
Rab9 promoter act – qHTS Assay for Rab9 Promoter Activators; Huh7 Rab9 promoter-luciferase reporter, luminescence, 24 h; Potency, µM (doses to about 9.22 µM), for inactives: top-dose activation, negative = inhibition, most hits filed as activators; actives 2.8% (n = 320,000); also: % of control where 0% means no effect; nearly all actives have a fitted effect of over 60% in size
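Using Huh7 cells stably transfected with Rab9 promoter–luciferase, compounds were incubated 24 h at 37 °C, 5% CO2; luciferase luminescence was read 10 min after reagent addition.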
FLuc modulator – qHTS profiling assay for firefly luciferase inhibitor/activator using purifed enzyme and Km concentrations of substrates (counterscreen for miR-21 project). Potency, µM (series often up to 57.5 µM), without a hit: at the highest dose activity change, negative = inhibition, most hits filed as inhibitors. Luciferin 4-monooxygenase (Photinus pyralis), P08659. purified FLuc, Km substrates, luminescence inhibition. actives 6.9% (n = 360,000);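 also: plate controls were vehicle for no effect and reference inhibitor for full effect; nearly all actives have a fitted effect of over 55% in size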
Target sequence (P08659 whole entry, looked up): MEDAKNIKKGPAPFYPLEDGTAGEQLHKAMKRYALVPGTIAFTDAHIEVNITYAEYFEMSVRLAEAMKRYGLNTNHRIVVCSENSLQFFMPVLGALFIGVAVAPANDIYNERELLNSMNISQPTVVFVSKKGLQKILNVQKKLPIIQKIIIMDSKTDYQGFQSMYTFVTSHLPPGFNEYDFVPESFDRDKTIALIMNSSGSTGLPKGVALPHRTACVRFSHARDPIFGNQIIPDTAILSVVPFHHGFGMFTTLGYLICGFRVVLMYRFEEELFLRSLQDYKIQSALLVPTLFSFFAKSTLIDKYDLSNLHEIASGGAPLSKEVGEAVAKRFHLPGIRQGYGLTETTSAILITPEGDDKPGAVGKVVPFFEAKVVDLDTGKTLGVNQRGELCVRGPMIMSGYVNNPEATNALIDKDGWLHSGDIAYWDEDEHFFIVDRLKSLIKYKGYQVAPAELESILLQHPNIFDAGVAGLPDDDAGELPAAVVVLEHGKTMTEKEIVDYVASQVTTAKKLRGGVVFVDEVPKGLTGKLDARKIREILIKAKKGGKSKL
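Purified P. pyralis luciferase, 10 nM final, with Km-level 10 uM D-luciferin and 10 uM ATP in 50 mM Tris acetate pH 7.5, 10 mM Mg acetate, 0.01% Tween-20, 0.05% BSA; 6-point qHTS titration about 60 µM downward; luminescence read.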
SMN2 splice enh – qHTS Assay for Enhancers of SMN2 Splice Variant Expression; HEK293 SMN2-luciferase splicing reporter, luminescence, 30-36 h; Potency, µM (titrated, usually from 46.1 µM), without a hit: at the top dose activity change, positive = activation, actives largely listed as activators; actives 2.8% (n = 210,000); also: % of control where 0% means no effect; nearly all actives have a fitted effect of over 55% in size
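qHTS luciferase splicing reporter: luminescence rises when SMN2 exon 7 is included in transfected HEK293 cells. Compound exposure lasted 30-36 h at 37C, with 4.5 mM final sodium butyrate as control, followed by a ONE-Glo read.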
NPC1 prom act – qHTS Assay for NPC1 Promoter Activators; Potency, µM (top dose mostly 9.22 µM), for the others: at the top dose activation, most hits filed as activators; AID 485313, 2010; actives 2.4% (n = 320,000); Huh7 NPC1 promoter luciferase reporter, 24 h; also: % of control where 0% means no effect; nearly all actives have a fitted effect of over 60% in size
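Quantitative HTS used a cell-based reporter: Huh7 cells stably bearing the NPC1 promoter upstream of luciferase were treated with compounds for 24 h, and promoter activation was read as luminescence.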
ELG1 genotox – qHTS screen for small molecules that induce genotoxicity in human embryonic kidney (HEK293T) cells expressing luciferase-tagged ELG1. HEK293T ELG1-luciferase reporter, luminescence, 16 h. Potency, µM (top dose mostly 46 µM), inactives show at the top dose activity change, positive = activation, hits mostly activators. actives 1.3% (n = 330,000). AID 504466, 2011; also: % of control where 0% means no effect; nearly all actives have a fitted effect of over 60% in size
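16 hr compound incubation (37 °C, 5% CO2) of HEK293T cells carrying luciferase-tagged ELG1; luciferase then measured by ONE-Glo luminescence after 30 min at RT.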
The depositor's hits bear a star; ? = inconclusive; . = not tested or not shown; [ ] = remark or other dose. Calls follow the shape of the dose curve; as a rule, active = well fitted curve in the direction sought with a large enough effect; inconclusive = small, poorly fitted or top-dose-only effect, or another doubt; inactive = no such curve, though single readings can be large; an effect the other way counts as inactive or inconclusive. Potency is read from the fitted curve at half-maximal effect.

SMILES	Rab9 promoter act	FLuc modulator	SMN2 splice enh	NPC1 prom act	ELG1 genotox
COc1ccc(Cl)cc1NC(=O)CSc1nnc(C)n2c1cc1occc12	.	-2%	.	.	.
CCOc1ccccc1CNCc1c(C(=O)O)n(Cc2ccc(F)cc2)c2cc(C)ccc12	.	2%	.	.	.
COc1cccc(/C=N/NC(=S)Nc2cccc(S(=O)(=O)N(C)C)c2)c1	-1%	?	.	8%	-8%
Cc1cccc(NC(=O)C2CCN(S(=O)(=O)c3ccc4c(c3)CCCC(=O)N4)CC2)c1	.	7%	.	.	.
Cc1[nH]n(-c2ccccc2)c(=O)c1/C=N\NC(=O)C1COc2ccccc2O1 (stereo not given)	?	1.9µM*	-56%	?	?
CCOC(=O)N/N=C\C=C\c1ccc2c(c1)OCO2	3.2µM*	13µM*	-8%[1.84 µM]	?	?
COc1ccc(-c2nc(-c3ccc(Br)o3)no2)cc1OC	3.2µM*	?	14µM*	?	21µM*
Cc1ccc(-c2cc(C(=O)NCCN3CCOCC3)no2)cc1	3%	?	-4%	2%	6%
CCOC(=O)c1c(C)cc(O)c(C=O)c1O	.	.	-10%	.	.
COc1cccc([C@@H]2Oc3ccc(OC)cc3C(=O)[C@H]2OC(=O)NS(=O)(=O)c2ccc(C)cc2)c1	.	.	11µM*	.	.
COc1cc(/C=C/C(=O)c2ccc(C)cc2)ccc1OCC#N	-4%	17µM*	-112%	-4%	-13%
COc1ccc(/C=C(\C#N)C(=O)Nc2ccccn2)cc1	-7%	2.1µM*	.	-8%	?
CN(C)c1ccc(-c2nc(-c3cccs3)c(-c3cccs3)[nH]2)cc1	.	?	6%	.	.
O=C1CC(c2nc3ccccc3n2Cc2c(F)cccc2Cl)CN1c1cccc(C(F)(F)F)c1 (stereo not given)	.	-2%	7%	.	.
O=C1N=c2ccccc2=C1c1sc(Nc2cccc(O)c2)nc1O	5%	19µM*	.	15%	16%
Nc1cc([N+](=O)[O-])cc2oc(-c3ccccc3)cc12	?	19µM*	.	?	?
O=C(Nc1nccs1)c1ccc(-c2ccccc2[N+](=O)[O-])o1	2µM*	4.3µM*	.	2.8µM*	?
C(=N\n1cnnc1)/c1ccc(-c2ccccc2)cc1	2%	?	-14%	3%	3%
CCc1ccc(NC(=O)Nc2cccc(OC)c2)cc1	3.2µM*	2.7µM*	14µM*	2.8µM*	?
CCN(CC)c1ccc(/C=N/NC(=O)c2nnn(-c3nonc3N)c2C(C)C)c(O)c1	-34%	19µM*	.	-14%	-10%
COc1ccc2c(c1)C(=O)c1ccccc1CO2	3.2µM*	6µM*	?	4µM*	?
O=C(Nc1ccc2nsnc2c1)N1CCCCCC1	?	17µM*	-9%	21%	?
Cc1ccc(-n2ncc3c(NNC(=O)c4ccco4)ncnc32)cc1C	17%	?	.	8%	27%
COc1ccccc1N1CCN(CC2CN3C(=O)N(C)c4ccccc4C3=N2)CC1 (stereo not given)	.	.	-7%	.	.
C/C(=N\NC(=O)c1cc(C)[nH]n1)c1cccs1	0.32µM*	12µM*	11µM*	1.1µM*	?
SMILES	Rab9 promoter act	FLuc modulator	SMN2 splice enh	NPC1 prom act	ELG1 genotox
C/C(=N\Nc1cc(N2CCOCC2)ncn1)c1cccc([N+](=O)[O-])c1	21%	-18%	11µM*	18%	1%
O=C(N/N=C/C=C\c1ccccc1)c1cnccn1	4%	?	16%	-2%	4%
COc1ccc(-n2nc(C(=O)NCCCN3CCOCC3)c3ccccc3c2=O)c(OC)c1	3%	2%	.	-12%	5%
Cc1cc(C)cc(Nc2cc(-c3ccccc3)nc(C)n2)c1	.	-17%	.	.	.
Cc1ccc(-c2nc(N/N=C/c3ccncc3)c3ccccc3n2)cc1	2µM*	0.076µM*	-24%	?	?
COc1cccc(/C=N/Nc2ccnc(=O)[nH]2)c1O	-20%	17µM*	.	-22%	11%
CC(C)C[C@@H](CC(=O)N[C@@H](CCCN)CC(=O)N[C@@H]1CCCC[C@H]1C(=O)N[C@H](CC(=O)N[C@@H](CCC(=O)O)CC(=O)O)Cc1ccccc1)NC(=O)[C@@H]1CCCC[C@H]1N	.	.	-1%	.	.
S=C(NCCCN1CCOCC1)Nc1ccc(-c2nc3ccccc3[nH]2)cc1	27%	?	-14%	21%	-1%
CN(C)/C=C1\C(=O)N(c2ccc([N+](=O)[O-])cc2)N=C1c1ccccc1	5.6µM*	?	?	?	9.2µM*
COCCn1c(C)cc(C(=O)COC(=O)c2n[nH]c3ccccc23)c1C	0.22µM*	0.43µM*	-32%	0.4µM*	0.23µM*
COc1ccc(NC(=O)c2ccc(S(=O)(=O)N(C)C)cc2)cc1OC	-5%	-17%	-3%	6%	5%
Cc1cccc(-c2noc(CNC(=O)c3ccoc3C)n2)c1	-1%	-1%	.	0%	8%
Cc1cc(C(=O)NCc2cccs2)no1	2%	3%	-2%	0%	6%
CCCCC1CCC(C(=O)N2CC(=O)Nc3ccc(F)cc3C2c2ccc(F)cc2)CC1 (stereo not given)	.	-3%	-8%	.	.
Cc1c(OCc2ccc([N+](=O)[O-])cc2)ccc2c3c(c(=O)oc12)CCC3	1µM*	?	5.6µM*	1.1µM*	?
COc1cc(OC)c(C(=O)NCC(c2cccs2)N(C)C)cc1OC (stereo not given)	-10%	-14%	9%	-1%	6%
Cc1ccc(C(=O)CSc2ncn[nH]2)cc1	0%	-18%	-3%	17%	7%
Oc1ccc(COC2CCN(Cc3ccccc3)C2)c2cccnc12 (stereo not given)	-23%	0%	.	-30%	.
CCOC(=O)c1c(S(=O)(=O)N2CCN(c3cc(Cl)ccc3C)CC2)c(C)n(C)c1C	.	-8%	.	.	.
Brc1ccc(OCc2nc3ccccc3[nH]2)cc1	2.5µM*	2.4µM*	.	3.2µM*	?
Cc1cc(C)c(C#N)c(SCc2nnc(-c3ccccc3)o2)n1	-5%	3µM*	-39%[1.84 µM]	-2%	?
O=C(CSc1nnnn1-c1ccccc1)N1N=CCC1c1ccccc1 (stereo not given)	14%	15µM*	19%	4%	2%
Cn1c(SCc2ccccc2)nnc1-c1cnccn1	6.3µM*	-18%	8%	18%	20%
COc1ccccc1CCNC(=O)c1nc(-c2cccs2)no1	?	17µM*	?	?	?
Oc1cccc(NC(=S)N=Nc2c(O)[nH]c3ccccc23)c1	22%	19µM*	.	16%	?
O=c1ccc2cc3ccoc3cc2o1	3%	-1%	.	0%	6%
COc1ccc(NC(=O)c2ccccc2F)cc1Cl	2.2µM*	9.5µM*	?	2.2µM*	9.2µM*
